Only some compounds are listed: those with a hit (about 1.8% of all), similar ones and a draw of the others.
ARNT-TACC3 inh = ARNT/TACC3 interaction disruption | Q9Y6A5 | AlphaScreen His-ARNT PAS-B/GST-TACC3 binding, luminescence; TACC3 fragment carries E629A point mutation | inhibition, % at 9.99 µM | 390,000 compounds, 0.66% hits;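 active = mean inhibition of replicates at least 50% and at least half of replicates each reaching 50%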
hiPSC survival = hiPSC single-cell survival enhancement. ATPlite luminescence; 100% = ROCK inhibitor wells, 0% = DMSO. survival enhancement, % at 20 µM. 360,000 compounds, 0.044% hits; in the data active = survival enhancement above about 18%;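 note: cells exposed to compounds for 16 hours before the ATP read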
INS-1E GSIS act = GLuc luminescence reporter in INS-1E cells, primary screen for activators of glucose-dependent secretion of insulin | 370,000 compounds, 0.61% hits | INS-1E GLuc reporter insulin secretion, 2-3 h | AID 743287 | activation, % at 16.6 µM;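 active = lowest replicate activation of at least 40%, so every replicate reaches that level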
ABCB6 inh MLPCN = inhibitors of human ABC transporter ABCB6 | Q9NP58 | K562-ABCB6 porphyrin accumulation, flow cytometry, 1 h; active compounds read low | fluorescence ratio to DMSO, % at 10 µM | 360,000 compounds, 0.19% hits | AID 602162;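 active = fluorescence ratio to DMSO below 75%, the collection mean minus 3 SD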;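 note: signal is porphyrin accumulated inside mitochondria; lower ratio means ABCB6 inhibition with less porphyrin fluorescence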
Target sequence (Q9NP58 whole entry, looked up): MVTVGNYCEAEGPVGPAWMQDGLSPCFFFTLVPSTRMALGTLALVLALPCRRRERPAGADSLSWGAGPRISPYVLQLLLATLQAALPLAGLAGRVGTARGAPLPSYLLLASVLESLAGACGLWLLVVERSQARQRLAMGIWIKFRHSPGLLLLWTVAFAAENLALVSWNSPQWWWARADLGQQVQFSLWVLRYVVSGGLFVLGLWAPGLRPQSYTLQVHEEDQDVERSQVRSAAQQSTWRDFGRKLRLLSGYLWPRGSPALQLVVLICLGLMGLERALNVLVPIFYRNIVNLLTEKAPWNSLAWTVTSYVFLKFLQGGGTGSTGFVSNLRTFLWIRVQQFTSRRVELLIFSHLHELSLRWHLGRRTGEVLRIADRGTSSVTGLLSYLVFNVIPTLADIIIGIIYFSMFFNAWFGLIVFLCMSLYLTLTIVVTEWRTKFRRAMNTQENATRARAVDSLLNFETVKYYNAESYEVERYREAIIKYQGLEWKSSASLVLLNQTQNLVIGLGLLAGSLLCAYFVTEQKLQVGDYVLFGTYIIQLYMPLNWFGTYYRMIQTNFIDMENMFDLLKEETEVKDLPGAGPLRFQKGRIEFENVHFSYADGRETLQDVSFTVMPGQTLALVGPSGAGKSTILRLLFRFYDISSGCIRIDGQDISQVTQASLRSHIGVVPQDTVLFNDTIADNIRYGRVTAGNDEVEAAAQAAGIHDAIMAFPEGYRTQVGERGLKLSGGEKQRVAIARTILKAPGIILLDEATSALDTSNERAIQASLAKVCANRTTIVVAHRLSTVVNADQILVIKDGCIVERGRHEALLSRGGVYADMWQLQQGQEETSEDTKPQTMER
NRP1-CendR mod = NRP-1/CendR interaction modulation; inhibition, % at 25 µM; FAM-RPARPAR peptide binding to NRP-1, fluorescence polarization; 360,000 compounds, 0.85% hits; AID 602438; O14786;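 active = inhibition or corrected inhibition above about 18%, plus a signal ratio from 0.5 to 1.5, limit read from the data, passing the limit was not always enough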
Large screens that a line does not name were inactive.

Cc1cccc(NCc2ccccc2O)c1C	NRP1-CendR mod 41.6 (no result: INS-1E GSIS act)
C[C@H](NC(=O)C[C@H]1CC[C@@H]2[C@H](COC[C@H](O)CN2C(=O)Nc2cccc(F)c2)O1)c1ccccc1	none (no result: hiPSC survival, ABCB6 inh MLPCN, NRP1-CendR mod)
COc1ccccc1-c1ccc2c(c1)O[C@@H](CN(C)CC1CC1)[C@H](C)CN([C@@H](C)CO)S2(=O)=O	none (no result: ARNT-TACC3 inh, hiPSC survival, ABCB6 inh MLPCN, NRP1-CendR mod)
COc1ccc(-c2n(CC(=O)OC3CC(C)CCC3C(C)C)c3ccccc3[n+]2C)cc1 (centres undefined)	none
O=c1c(C=Nc2ccc(Oc3ccccc3)cc2)c[nH]n1-c1cccc(Cl)n1	INS-1E GSIS act 107
COC(=O)c1[nH]c2ccccc2c1NC(=O)CCN1CCSCC1	hiPSC survival 26.0 (no result: INS-1E GSIS act)
C/C(=N\NC(=O)COc1ccccc1-c1ccccc1)c1ccccn1	ARNT-TACC3 inh 8.8
COc1ccc(C2=Nc3ccccc3NC(=O)C2N(C(=O)c2cnc(C)cn2)c2ccc(N3CCOCC3)cc2)cc1 (centres undefined)	NRP1-CendR mod 22 (no result: ARNT-TACC3 inh)
CCOC(=O)C1=C(C)N(CCCC(=O)O)C(=O)NC1c1ccc(Br)cc1 (centres undefined)	none (no result: ARNT-TACC3 inh, hiPSC survival, ABCB6 inh MLPCN, NRP1-CendR mod)
O=C(c1ccco1)N1CCN(C2CN(Cc3ccccc3)S(=O)(=O)C2)CC1 (centres undefined)	INS-1E GSIS act 47.2 (no result: ARNT-TACC3 inh)
Cc1c(CCC(=O)O)c(=O)oc2cc3occ(-c4ccc(Cl)cc4)c3cc12	ARNT-TACC3 inh 45
COc1cccc(/C=N/Nc2nnc(C)n2N)c1O	ARNT-TACC3 inh 58
Cc1ccc(-c2noc(-c3ccccc3C(=O)N3CCOCC3)n2)cc1	none (no result: INS-1E GSIS act)
COc1ccc(C)cc1S(=O)(=O)N(C)CC(=O)NC1CCCCC1	none (no result: INS-1E GSIS act)
CCCCc1ccc(NC(=S)NCCc2ccc(F)cc2)cc1	INS-1E GSIS act 46.3
CC(=O)NC(c1cc(F)c2cccnc2c1O)C1CC1 (centres undefined)	ARNT-TACC3 inh 40, NRP1-CendR mod 26
CC[C@H](C)Cc1cn([C@@H](CCCCN)C(=O)NCCCCCCCCCCC(=O)N2CCNCC2)nn1	INS-1E GSIS act 40.5
O=C(O)c1ccccc1C(=O)NCC(O)COCC1CC=CCC1 (centres undefined)	hiPSC survival 28.3
CSCc1cc(N(C)c2ccccc2)nc(-c2ccccn2)n1	ARNT-TACC3 inh 61
COc1ccc2c3c([nH]c2c1)[C@@H](CO)N(S(C)(=O)=O)CC31CN(C(=O)c2cccnc2)C1	none (no result: ARNT-TACC3 inh, hiPSC survival, ABCB6 inh MLPCN, NRP1-CendR mod)
COCCN1C=C(C(=O)OC)C(c2ccccc2Cl)C(C(=O)OC)=C1	NRP1-CendR mod 21.9
O=C(C[C@H]1CC[C@H]2[C@@H](COC[C@@H](O)CN2C(=O)Nc2ccc(Cl)cc2)O1)NC1Cc2ccccc2C1	none (no result: hiPSC survival, ABCB6 inh MLPCN, NRP1-CendR mod)
C=CCN1C=C2C(=O)C(C)(OC(=O)c3cccs3)C(=O)C=C2C=C1CCCC(=O)OC (centres undefined)	NRP1-CendR mod 28.5
CCCNC(=O)C[C@@H]1CC[C@@H]2[C@H](COC[C@H](O)CN2C(=O)C2CCOCC2)O1	none (no result: hiPSC survival, ABCB6 inh MLPCN, NRP1-CendR mod)
Cc1cccc(NC(=O)Nc2ccc3c(c2)C(=O)N(C)[C@@H]2CC[C@H](CC(=O)NCc4ccccc4Cl)O[C@H]2CO3)c1	none (no result: ARNT-TACC3 inh, hiPSC survival, ABCB6 inh MLPCN, NRP1-CendR mod)
O=C(c1ccc(F)cc1)N1CC(=O)N2[C@@H](CO)[C@@H](c3ccc(C#CC4CCCC4)cc3)[C@@H]2C1	none (no result: ARNT-TACC3 inh, hiPSC survival, ABCB6 inh MLPCN, NRP1-CendR mod)
COc1ccccc1N(CC(=O)NC1CCCC1)C(=O)CCC(=O)Nc1ccccn1	NRP1-CendR mod 21
O=C(C[C@@H]1C=C[C@H](NS(=O)(=O)c2cccc(F)c2)[C@@H](CO)O1)N1CCCCC1	none (no result: ARNT-TACC3 inh, hiPSC survival, ABCB6 inh MLPCN, NRP1-CendR mod)
Cc1nc(CN2CCN(S(=O)(=O)c3c(Cl)cc(Br)cc3Cl)CC2)cs1	INS-1E GSIS act 68
CC(=NNC(=S)Nc1cccc(Cl)c1)c1ccccn1	ARNT-TACC3 inh 60 (no result: INS-1E GSIS act)
CN1[C@@H]2Cn3c(ccc(-c4ccccc4)c3=O)[C@H]1[C@@H](C(=O)NCC1CC1)[C@@H]2CO	none (no result: hiPSC survival, ABCB6 inh MLPCN, NRP1-CendR mod)
NC(=O)C1CC(=O)N(c2ccc(OCC(=O)N3CCCC3)cc2)C1 (centres undefined)	NRP1-CendR mod 27.6
COc1ccc([C@@H]2CC=CC[C@@H](C)Oc3ccccc3C(=O)N(C)[C@@H](C)C(=O)N2)c(OC)c1 (mixture of isomers)	none (no result: ARNT-TACC3 inh, hiPSC survival, ABCB6 inh MLPCN, NRP1-CendR mod)
O=C(CCC(=O)N(CC(=O)NC1CCCCC1)Cc1ccccc1)Nc1ccccn1	none
O=C1CC(Sc2nnc(-c3ccccc3)o2)C(=O)N1c1ccccc1 (centres undefined)	INS-1E GSIS act 86
Cc1c(Cl)cccc1NC(=S)N(CCN(C)C)C(C)c1ccccn1 (centres undefined)	ARNT-TACC3 inh 54
C[C@@H]1CN([C@@H](C)CO)C(=O)c2cc(NC(=O)C3CC3)ccc2O[C@H]1CN(C)C(=O)NC1CCCCC1	none (no result: hiPSC survival, ABCB6 inh MLPCN, NRP1-CendR mod)
Cc1cccc(C(=O)Nc2nnc(C3=COCCO3)o2)c1	ARNT-TACC3 inh 55.3 (no result: INS-1E GSIS act)
COc1ccc(CCN=C(N)NS(=O)(=O)c2cccs2)cc1OC	NRP1-CendR mod 20
Cc1ccc(F)c(S(=O)(=O)NC(=O)C2(C)CCN2C(=O)Cc2ccc(Cl)cc2Cl)c1 (centres undefined)	none (no result: ARNT-TACC3 inh)
O=C(Cc1ccccc1)NC(NCCc1ccccc1)C(Cl)(Cl)Cl (centres undefined)	NRP1-CendR mod 22 (no result: INS-1E GSIS act)
COc1ccc(C)cc1S(=O)(=O)N(CC(=O)NC1CCCC1)c1ccc(F)cc1	ARNT-TACC3 inh 46.4
CCOC(=O)C1=C(C)NC2=C(C(=O)CCC2)C1c1cccnc1 (centres undefined)	none
COC(=O)C1=C(C)N(Cc2ccccc2C(F)(F)F)C(=NCc2ccc(OC)cc2)NC1c1ccccc1 (centres undefined)	none (no result: ARNT-TACC3 inh, hiPSC survival, ABCB6 inh MLPCN, NRP1-CendR mod)
C[C@H](CO)N1C[C@H](C)[C@@H](CN(C)Cc2ccc(C(=O)Nc3ccccc3N)cc2)Oc2ccc(NC(=O)Cc3ccccc3)cc2CC1=O	none (no result: ARNT-TACC3 inh, hiPSC survival, ABCB6 inh MLPCN, NRP1-CendR mod)
C[C@H](CO)N1C[C@H](C)[C@H](CN(C)C(=O)c2ccncc2)OCCCC[C@H](C)Oc2ccc(NC(=O)CCC(F)(F)F)cc2C1=O	none (no result: hiPSC survival, ABCB6 inh MLPCN, NRP1-CendR mod)
CC1=C(C(=O)OCC2CCCO2)C(c2ccccc2)NC(=O)N1 (centres undefined)	NRP1-CendR mod 28.0
COc1ccc(OCC(=O)NCCNC(=O)c2ccccn2)cc1	none
COC(=O)c1cn(CC(=O)N2CCC3(CC2)C(=O)NCN3c2ccccc2)nn1	none (no result: hiPSC survival, INS-1E GSIS act, ABCB6 inh MLPCN, NRP1-CendR mod)
CO[C@@H]1CN(C)C(=O)c2cc(NC(=O)C3CC3)ccc2OC[C@H](C)N(Cc2ccncc2)C[C@H]1C	none (no result: hiPSC survival, ABCB6 inh MLPCN, NRP1-CendR mod)
Cc1cc(Cl)ccc1OCC(=O)NNC(=O)C1CCCO1 (centres undefined)	NRP1-CendR mod 25
Cc1noc(C)c1S(=O)(=O)Nc1ccc2c(c1)C(=O)N([C@@H](C)CO)C[C@H](C)[C@H](CN(C)C(=O)CCC(F)(F)F)OCCCC[C@@H](C)O2	none (no result: hiPSC survival, ABCB6 inh MLPCN, NRP1-CendR mod)
CC(C)(C)NC(=O)Cn1nnc(-c2ccccc2NC(=O)c2cnccn2)n1	hiPSC survival 22 (no result: INS-1E GSIS act)
Cc1ccc(/C=N/Nc2nnc(Cc3ccccc3)c(=O)[nH]2)o1	none (no result: ARNT-TACC3 inh)
COc1ccc(CN2CCC(n3nccc3NC(=O)C3CC3)CC2)cc1O	NRP1-CendR mod 23
CCCC(=O)Nc1ccc2c(c1)C(=O)N(C)C[C@@H](OC)[C@@H](C)CN(Cc1ccccc1)[C@@H](C)CO2	none (no result: hiPSC survival, ABCB6 inh MLPCN, NRP1-CendR mod)
CCCc1cc2c(O)ccc(O)c2c(=O)o1	none (no result: ARNT-TACC3 inh, hiPSC survival, ABCB6 inh MLPCN, NRP1-CendR mod)
COc1ccc(OCC(=O)NNC(=O)c2ccccn2)cc1	ARNT-TACC3 inh 66.6 (no result: INS-1E GSIS act)

High-throughput results deposited in PubChem by several laboratories.
